The campaign covered roughly 65,000 compounds. About 450 (0.69%) were called active. This is one part of a sample in which actives are shown more often than they occur.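 How the source made its calls: active means activation above a set limit, the screen-wide mean activation plus 3 SD (cut at about 8.5% in these data); inactive means the rest.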
What follows are molecules tested against 5-hydroxytryptamine receptor 1E (Homo sapiens) (UniProt P28566) (assay: 5-HT1E receptor agonists, primary screen, cell-based, HTS (AID 574;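 further: 100% = positive control agonist at 1 µM giving full maximal response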)). Conditions: CHO 5-HT1E Ga15 NFAT-bla reporter, FRET; at 6 µM; active compounds read high; 0% DMSO wells, 100% control agonist wells.
Chain of 5-hydroxytryptamine receptor 1E (Homo sapiens) (P28566 whole entry, looked up): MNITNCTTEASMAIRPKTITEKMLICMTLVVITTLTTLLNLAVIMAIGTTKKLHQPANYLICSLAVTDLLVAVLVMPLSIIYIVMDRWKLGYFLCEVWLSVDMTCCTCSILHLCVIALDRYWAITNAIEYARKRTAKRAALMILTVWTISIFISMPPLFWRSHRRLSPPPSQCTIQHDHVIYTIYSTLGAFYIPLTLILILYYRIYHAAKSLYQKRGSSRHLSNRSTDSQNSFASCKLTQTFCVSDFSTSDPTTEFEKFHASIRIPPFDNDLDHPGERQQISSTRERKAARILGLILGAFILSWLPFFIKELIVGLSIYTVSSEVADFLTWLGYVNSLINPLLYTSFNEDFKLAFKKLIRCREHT

activation, inactive:
COc1cccc(-c2nc3n(n2)C(c2ccccc2Cl)C(C(N)=O)=C(C)N3)c1 (configuration not stated) -0.2%
COc1ccc(S(=O)(=O)Nc2ccc3c(c2)OCO3)cc1Cl -1.3%
COc1ccc(N2C(=O)CCC(C(=O)Nc3ccccn3)C2c2ccc(OC)c(OC)c2)cc1 (configuration not stated) 2.5%
Cc1ccc(S(=O)(=O)N2C3C=CC(C3)C2C(=O)O)cc1 (configuration not stated) -0.4%
O=C(c1cccc(C(=O)N2CCN(c3ccc(F)cc3)CC2)c1)N1CCN(c2ccc(F)cc2)CC1 0.7%
C=C(C)CSc1nc(N)c2c3c(sc2n1)CCC3 0.3%
CCOc1ccccc1C1C(C(=O)OC)=CN(C)C=C1C(=O)OC 7.1%
Cc1cc(C)nc(SCc2nnc(SCC(=O)Nc3ncc(C)s3)n2Cc2ccco2)n1 0.8%
O=C(Nc1nnc(-c2ccc(Cl)cc2)o1)c1ccccc1Br -0.9%
CCOc1ccc(Cn2c(SCCCCC#N)nc3c2c(=O)n(C)c(=O)n3C)cc1OCC 0.1%
CCOC(=O)c1sc(NC(=O)CCN2CCOCC2)c(C(=O)OCC)c1C -0.8%
CC(=O)Nc1cccc(Oc2cc(C#N)c(C#N)cc2N2CCOCC2)c1 -0.6%
CCN1C(=O)CS/C1=N\c1nccs1 -0.1%
Cc1nc(NC(CC(C)C)C(=O)O)c2nc(C)oc2n1 (configuration not stated) -1.1%
CC(CCO)Nc1nc2c([nH]1)c(=O)n(C)c(=O)n2C (configuration not stated) -1.6%
Cc1cccc2c1N(CC(=O)OC(C)C)C(=O)C2=O 0.3%
COC(=O)COc1ccc(S(=O)(=O)N2CCOCC2)cc1 -0.6%
COc1ccc(S(=O)(=O)Nc2c(C)n(C)n(-c3ccccc3)c2=O)cc1 -1.6%
CC1CCCC(C)N1CCCNC(=O)c1cc2c(=O)n(C)c3ccccc3c2n1C (configuration not stated) 0.8%
CCc1nnc(NC(=O)CSc2nc3c(c(=O)n2-c2ccccc2OC)SCC3)s1 -0.6%
Cc1cn(COC/C=C/c2ccccc2)c(=O)[nH]c1=O 0.2%
CCOc1ccc(-c2nnn(CC(=O)N3CCN(c4ccc(OC)cc4)CC3)n2)cc1OCC -1.1%
Cc1cc(C(=O)OCC(=O)c2c(N)n(C)c(=O)n(C)c2=O)c(C)o1 0.7%
Nc1nnnn1/N=C/c1cccs1 -0.8%
NC(CSC12CC3CC(CC(C3)C1)C2)C(=O)O (configuration not stated) 0.4%
Cc1ccc(CNC(=O)CCCNC(=O)c2ccc(Cl)cc2)n1C -0.6%
CCc1c(C)sc(NC(=O)c2ccc(Br)o2)c1C(=O)OC 0.2%
C=CCn1c(N)c(S(=O)(=O)c2cccs2)c2nc3ccccc3nc21 0.2%
CN(C(=O)C1CCOC1)c1nnc(-c2cccnc2)s1 (configuration not stated) -1.1%
CSc1nc2ccc(S(=O)(=O)N3CCc4ccccc43)cc2s1 0.9%
O=C(CN(Cc1ccccc1)C(=O)c1ccc2c(c1)OCCO2)NCc1ccc2c(c1)OCO2 -1.2%
CCCS(=O)(=O)N1CCCC(C(=O)NCc2ccco2)C1 (configuration not stated) 0.6%
CC1(C)CN=C(N2CCN(c3ncnc4sc5c(c34)CCCC5)CC2)S1 -0.6%
COc1ccc(/C(O)=C2/C(=O)C(=O)N(c3nc(C)c(C)s3)C2c2ccco2)cc1 (configuration not stated) 0.5%
CCOc1ccccc1/C=c1\sc2nc(-c3ccco3)nn2c1=O 0.9%
Cc1cc(=O)n(C)c(=O)n1CCCNc1ccccc1 -0.1%
COc1ccc(C2OC(=O)CC2C(=O)NC(C)C)cc1 (configuration not stated) 0.2%
CCC(C)Sc1nc2c(c(=O)[nH]c(=O)n2C)n1CC(O)COc1cccc2ccccc12 (configuration not stated) 1.1%
Cc1cccc(NC(=O)CSc2nnc(CCCCCNC(=O)OC(C)(C)C)o2)c1C -1.3%
O=S(=O)(NCc1ccccc1Cl)c1cnc[nH]1 0.3%
CN(C)c1ccnc2sc3c(=O)n(Cc4ccccc4)cnc3c12 0.2%
Cc1ccc2nc3n(c(=O)c2c1)CCC3 -0.8%
CC(C)CNC(=O)C1CCCN(S(=O)(=O)c2ccc(-n3cnnn3)cc2)C1 (configuration not stated) -0.3%
Cc1ccc(N(C(=O)CC2NC(=O)NC2=O)C2(C(=O)NC3CCCC3)CCCCC2)cc1 (configuration not stated) -0.5%
COCCCNC(=O)COc1cc(C)c(Cl)c(C)c1 -0.3%
COCCNC(=O)Cn1cc2c(n1)CCCCC2 -0.1%
Cn1c(=O)cc(SCC(=O)N2CCCC2)c2cc(Cl)ccc21 -0.2%
O=C(Nc1ccc(Oc2ccccc2)cc1)c1ccco1 0.3%
COc1ccccc1C(=O)N1CCN=C1SCc1cccnc1 -0.4%
Cc1cc(C)c(C)c(S(=O)(=O)Nc2ccc(O)cc2)c1C -0.5%
COc1ccccc1C(=O)C(O)c1ccccc1OC (configuration not stated) -0.2%
CCn1c(=O)cc(OCC(=O)NCCCN2CCN(c3cccc(Cl)c3)CC2)c2ccccc21 7.6%
O=C(NC1CCCC1)c1ccc(Br)s1 -1.5%

activation, active:
CCN(CC)C(=O)CCC(=O)Nc1ccc(C(=O)OC)cc1 20.5%
CCOc1cc(NC(=O)c2ccco2)c(OCC)cc1NC(=O)COc1ccccc1 9.5%
O=C(O)CCN1C(=O)CC2(CCCCC2)C1=O 9.8%
CC(C)Cn1c(N)c(C(=O)NCc2cccs2)c2nc3ccccc3nc21 18.4%
CC(=O)c1c(N)n(C)c(=O)n(C)c1=O 22.1%
COc1cccc2cc(C(C)N(CCCN3CCOCC3)C(=O)Nc3ccc(Cl)cc3)oc12 (configuration not stated) 15.9%
Cc1cc(=O)cc(C)[nH]1 33.2%
O=c1nc2s/c(=C\c3ccco3)c(=O)n2nc1Cc1ccccc1 17.9%
C=CCC(NCCCO)c1cccc(OC)c1OC (configuration not stated) 10.3%
